The panel holds about 83,000 compounds, 20% with a hit somewhere; the sample as a whole holds those more often.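 Each cell line was grown in a 96-well plate and treated with one concentration of compound for 48 hours. Values below 10 were considered active.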 Unmarked numbers belong to inactive results. The source made the active and inactive calls.
Key:
Test in all cases: NCI-60 one-dose screen, 48 h (100 = growth as untreated, 0 = no growth, -100 = all killed)
Settings in all cases: 10 µM unless noted
[1] = test system: NCI-H23 lung
[2] = test system: HOP-62 NSCLC
[3] = test system: NCI-H460 lung
[4] = test system: HOP-92 NSCLC
[5] = test system: NCI-H522 lung
[6] = test system: A549/ATCC NSCLC
[7] = test system: 786-0 renal
[8] = test system: COLO 205 colon
[9] = test system: DU-145 prostate
[10] = test system: K-562 leukemia
[11] = test system: MALME-3M melanoma
[12] = test system: MDA-MB-231 breast
[13] = test system: RXF 393 renal
[14] = test system: SF-268 CNS
[15] = test system: SF-295 CNS
[16] = test system: SF-539 CNS
[17] = test system: UACC-257 melanoma
[18] = test system: M14 melanoma
[19] = test system: NCI-H322M lung

| Compound | growth [1] | growth [2] | growth [3] | growth [4] | growth [5] | growth [6] | growth [7] | growth [8] | growth [9] | growth [10] | growth [11] | growth [12] | growth [13] | growth [14] | growth [15] [%] | growth [16] | growth [17] | growth [18] | growth [19] [%] |
| --- | --- | --- | --- | --- | --- | --- | --- | --- | --- | --- | --- | --- | --- | --- | --- | --- | --- | --- | --- |
| NS(=O)(=O)c1ccc(C(=O)NN2C(=O)c3ccccc3C2=O)cc1 | 105% | 108% | 112% | 107% | 99.5% | 110% | 105% | 108% | 105% | 101% | 109% | 109% | 120% | 92.8% | 98.7 | 113% | 110% | 104% | – |
| COc1ccc2cc(-c3nc4ccc(C)cn4c3NCc3ccco3)c(=O)[nH]c2c1 | 70.2% | 90.7% | 88.9% | 20.6% | 87.3% | 85.2% | 67.9% | 76% | 71.7% | 74.3% | 75.4% | 49.6% | 73.4% | 71.6% | 74.8 | 65.5% | 103% | 86.8% | 74.1 |
| O=C(NCCCCCCNC(=O)OCc1ccc2c(Cl)cc(Cl)c(O)c2n1)OCc1ccc2c(Cl)cc(Cl)c(O)c2n1 | -69.2% (active) | -42.5% (active) | -30.7% (active) | -60.1% (active) | -57.4% (active) | -39.6% (active) | -63.1% (active) | -82.5% (active) | -50.4% (active) | 1.59% (active) | -84.5% (active) | -92.7% (active) | -87% (active) | -50.7% (active) | 32.4 | -97.1% (active) | -29.3% (active) | -38.7% (active) | 43.6 |
| COc1ccc(CNc2ccc3nc(NC(=O)CN4CCCCCC4)sc3c2)cc1 | 71.1% | 113% | 94.9% | 77.6% | 70.3% | 80.5% | 104% | – | 99.2% | 44.6% | 96.3% | 77.7% | 97% | 108% | 83.8 | 102% | 86% | 85.9% | 106 |

Source: PubChem BioAssay (NCI)
